One experiment addresses PUM1 PUF domain R1-RWT (Homo sapiens, UniProt Q14671 828-1176, S863R;R864W;Q867T). As to the kind of experiment: yeast three-hybrid, YBZ-1, SC-Leu-His + 0.5 mM 3-AT, 4 days. The note with it: tags: N-Gal4 AD-HA kept; label: inside an RPR1-promoter hybrid RNA with tandem MS2 sites; ssRNA. Summed up: (§1)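 Sequencing with Illumina followed PCR amplification of the repeat regions from transformants grown four days on SC-Leu (input) or SC-Leu-His + 0.5 mM 3-AT (selection). The transformants were strain YBZ-1 with a LexA–MS2 coat fusion and a HIS3 reporter, carrying Pumilio-1 PUF domain libraries and matching RNA elements. The interaction score is the log change in variant frequency from input to selection, computed in log2 with a pseudocount of 1 for absent variants.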
Chain of PUM1 PUF domain R7-RNK (Q14671 828-1176 S1079R/E1083K): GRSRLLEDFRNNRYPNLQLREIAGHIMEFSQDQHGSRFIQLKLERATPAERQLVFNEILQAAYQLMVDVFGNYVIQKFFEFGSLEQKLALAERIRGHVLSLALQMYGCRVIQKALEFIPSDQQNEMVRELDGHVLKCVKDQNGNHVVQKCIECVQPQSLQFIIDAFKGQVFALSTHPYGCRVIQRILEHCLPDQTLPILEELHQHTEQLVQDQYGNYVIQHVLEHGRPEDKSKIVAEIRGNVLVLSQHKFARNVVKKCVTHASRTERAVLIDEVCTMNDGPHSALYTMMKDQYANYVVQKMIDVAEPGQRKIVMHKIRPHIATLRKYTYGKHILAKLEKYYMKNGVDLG
Chain of PUM1 PUF domain R1-RWT (Q14671 828-1176 S863R/R864W/Q867T): as the sequence (Q14671 828-1176 S1079R/E1083K) above, with S36R, R37W, Q40T, R252S, K256E counted along it
With “GGCUAGAACUAGUGGAUCCCCCGGCGCCCGGCGGCUCGAGCCCGGGUAAGUGUAAAUCGUCUGCAUGCCGCCGGGCGCCAUGCCUGCAGGUCGACUCUAGAAAACAUG”, the binding signal is 5.45 log2 enrichment (interaction score).
Consider “GGCUAGAACUAGUGGAUCCCCCGGCGCCCGGCGGCUCGAGCCCGGGUAAGUGUAAAUGGUCUGCAUGCCGCCGGGCGCCAUGCCUGCAGGUCGACUCUAGAAAACAUG”, for which the binding signal was 0.98 log2 enrichment (interaction score).
With “GGCUAGAACUAGUGGAUCCCCCGGCGCCCGGCGGCUCGAGCCCGGGUAAGUGUAAAUUGUCUGCAUGCCGCCGGGCGCCAUGCCUGCAGGUCGACUCUAGAAAACAUG”, the binding signal was 4.77 log2 enrichment (interaction score).

The next experiment addresses PUM1 PUF domain R7-RNK (Homo sapiens, UniProt Q14671 828-1176, S1079R;E1083K). The experiment is described as above. The note with it: tags: N-Gal4 AD-HA kept; label: inside an RPR1-promoter hybrid RNA with tandem MS2 sites; ssRNA. The method, boiled down: as §1
Turning to “GGCUAGAACUAGUGGAUCCCCCGGCGCCCGGCGGCUCGAGCCCGGGUAAGUAUAAAUAGUCUGCAUGCCGCCGGGCGCCAUGCCUGCAGGUCGACUCUAGAAAACAUG”, the binding signal was 2.99 log2 enrichment (interaction score).
Still for that read-out and setting: the figure for “GGCUAGAACUAGUGGAUCCCCCGGCGCCCGGCGGCUCGAGCCCGGGUAAGUGUAAAUAGUCUGCAUGCCGCCGGGCGCCAUGCCUGCAGGUCGACUCUAGAAAACAUG” is 2.47 log2 enrichment (interaction score); for “GGCUAGAACUAGUGGAUCCCCCGGCGCCCGGCGGCUCGAGCCCGGGUAAGUCUAAAUAGUCUGCAUGCCGCCGGGCGCCAUGCCUGCAGGUCGACUCUAGAAAACAUG” it is 3.45 log2 enrichment (interaction score).

For the origin of these results see publication PMC8384837, “Expanding the binding specificity for RNA recognition by a PUF domain”.
